Results filed as inconclusive are left out. Active and inactive are the calls of the source. The calls were made as follows, unless noted: active = hit-call score of the fitted dose curve at least 0.9, where 1 is the maximum; inconclusive = response in the unintended direction; inactive = score below 0.9.
assay: CCTE_Mundy_HCI_hNP1_Casp3_7: CCTE's Caspase-Glo 3/7 Assay in human neuroprogenitor cells for Apoptosis, Mundy Lab (AID 2284240; active = hit-call score of the fitted dose curve at least 0.9, where 1 is the maximum; inactive = score below 0.9)
How it was run: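 Luminescent caspase-3/7 readout, 26.5 h post-dose, in human neural progenitor cells from WA09 embryonic stem cells. Cells grew 40–44 h at 37 °C, 5% CO2 before chemical addition. Activity analysed as signal increase over DMSO baseline.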

Row | Structure (SMILES) | outcome | AC50
1 | CNC(=O)CSP(=O)(OC)OC | inactive | 
2 | CC1(C)[C@H](C(=O)O[C@H](C#N)c2cccc(Oc3ccccc3)c2)[C@@H]1/C=C(\Cl)C(F)(F)F | inactive | 
3 | OC(Cc1ccccc1Cl)(Cn1[nH]cnc1=S)C1(Cl)CC1 (stereo not drawn) |  | 91 µM (active)
4 | CS(=O)(=O)c1ccc(C(=O)C2C(=O)CCCC2=O)c(Cl)c1COCC(F)(F)F | inactive | 
5 | Cc1ccccc1OP(=O)(Oc1ccccc1C)Oc1ccccc1C |  | 10.8 µM (active)
6 | Cc1cc(C(F)(C(F)(F)F)C(F)(F)F)ccc1NC(=O)c1cccc(I)c1C(=O)NC(C)(C)CS(C)(=O)=O | inactive | 
7 | CC(C)[C@@H](Nc1ccc(C(F)(F)F)cc1Cl)C(=O)OC(C#N)c1cccc(Oc2ccccc2)c1 (stereo partly drawn) | inactive | 
8 | NC(=O)c1ccc(N)nc1 | inactive | 
9 | CCOCn1c(-c2ccc(Cl)cc2)c(C#N)c(Br)c1C(F)(F)F |  | 10.5 µM (active)

assay: CCTE_Mundy_HCI_hNP1_CellTiter: CCTE's Cell Titer-Glo 2 Assay in human neuroprogenitor cells for Viability, Mundy Lab (AID 2284241);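 as to AC50: a hit is a drop in ATP luminescence versus DMSO meaning reduced viability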
How it was run: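 Viability read as luminescent ATP content (CellTiter-Glo, 30 min room temperature) twenty-four hours after dosing, relative to DMSO. Cells: WA09-derived hNP1 neuroprogenitors on poly-L-ornithine/laminin, plated 40 to 44 hours before chemical.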

Row | Structure (SMILES) | outcome | AC50
10 | CNC(=O)CSP(=O)(OC)OC | inactive | 
11 | OC(Cc1ccccc1Cl)(Cn1[nH]cnc1=S)C1(Cl)CC1 (stereo not drawn) | inactive | 
12 | CS(=O)(=O)c1ccc(C(=O)C2C(=O)CCCC2=O)c(Cl)c1COCC(F)(F)F | inactive | 
13 | Cc1ccccc1OP(=O)(Oc1ccccc1C)Oc1ccccc1C |  | 18.3 µM (active)
14 | Cc1cc(C(F)(C(F)(F)F)C(F)(F)F)ccc1NC(=O)c1cccc(I)c1C(=O)NC(C)(C)CS(C)(=O)=O | inactive | 
15 | CC(C)[C@@H](Nc1ccc(C(F)(F)F)cc1Cl)C(=O)OC(C#N)c1cccc(Oc2ccccc2)c1 (stereo partly drawn) | inactive | 
16 | NC(=O)c1ccc(N)nc1 | inactive | 
17 | CCOCn1c(-c2ccc(Cl)cc2)c(C#N)c(Br)c1C(F)(F)F |  | 13.5 µM (active)

assay: CCTE_Mundy_HCI_Cortical_Synap_Neur_Matur_NeuronCount: CCTE's Synaptogenesis and Neurite Maturation Assay in rat cortical cells for Neuron Count, Mundy Lab (AID 2284242);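 as to AC50: neuron number from Hoechst nuclei and MAP2 staining by high-content imaging; hits reduce neuron count versus DMSO baseline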
How it was run: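 Cortical cells from rat are plated, treated with AraC at DIV 5, and exposed to test chemicals with a media change at DIV 7. At DIV 12 they are fixed and immunostained (MAP2, synaptophysin), and imaged neuron counts are compared against DMSO controls.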

Row | Structure (SMILES) | AC50 | outcome
18 | CC1(C)[C@H](C(=O)O[C@H](C#N)c2cccc(Oc3ccccc3)c2)[C@@H]1/C=C(\Cl)C(F)(F)F | 3.56 µM (active) | 
19 | OC(Cc1ccccc1Cl)(Cn1[nH]cnc1=S)C1(Cl)CC1 (stereo not drawn) | 83.8 µM (active) | 
20 | Cc1ccccc1OP(=O)(Oc1ccccc1C)Oc1ccccc1C | 2.83 µM (active) | 
21 | CC(C)[C@@H](Nc1ccc(C(F)(F)F)cc1Cl)C(=O)OC(C#N)c1cccc(Oc2ccccc2)c1 (stereo partly drawn) |  | inactive
22 | NC(=O)c1ccc(N)nc1 | 7.58 µM (active) | 
23 | CCOCn1c(-c2ccc(Cl)cc2)c(C#N)c(Br)c1C(F)(F)F | 12.1 µM (active) | 

Source: PubChem BioAssay (EPA / NIEHS)
